The nature of test [1]: qHTS for Inhibitors of Plasmodium falciparum (DD2) proliferation (AID 504314).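 Further: parasite DNA measured by SYBR Green fluorescence after red cell lysis; plate controls were DMSO vehicle for no effect and artemisinin wells for full effect.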 An outline of the steps: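 Parasite proliferation measured as SYBR Green signal from Plasmodium DNA, mature erythrocytes lacking DNA. 72 h incubation, 37C; activity scaled between vehicle and 0.29 uM artemisinin, with correction from vehicle-only plates.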
On the technique in general: In qHTS, concentration-response curves come from the screen itself.

Test [2] in a line: qHTS for Inhibitors of Plasmodium falciparum (GB4) proliferation (AID 504315). Further: nearly all actives have a fitted effect of over 50% in size. Further: potency means the concentration at half of the fitted maximal effect. Put shortly:
(§1)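 Parasite growth measured as SYBR Green DNA fluorescence (ex 485, em 535 nm) after overnight lysis following 72 h culture at 37 °C, 0.3% parasitemia, 2.5% hematocrit. Values normalized against DMSO and 0.29 uM artemisinin controls, with plate-stack correction.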

Test [3] in a line: qHTS for Inhibitors of Plasmodium falciparum (7G8) proliferation (AID 504316).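 Further: series mostly up to about 6.7 µM; 0% = DMSO vehicle and -100% = 0.29 µM artemisinin full kill; nearly all actives have a fitted effect of over 65% in size.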 An outline of the steps: as §1
Test [4] in a line: qHTS for Inhibitors of Plasmodium falciparum (HB3) proliferation (AID 504318).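 Further: 0% = DMSO vehicle and -100% = artemisinin control; nearly all actives have a fitted effect of over 60% in size.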 An outline of the steps: as §1
Test [5] is described as follows: qHTS for Inhibitors of Plasmodium falciparum (CP250) proliferation (AID 504320).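 Further: plate controls were DMSO vehicle for no effect and 0.29 µM artemisinin control for full effect.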 An outline of the steps:
as §1

Test [6] concerns the target Cytochrome P450 2C9 (Homo sapiens) (UniProt P11712). Nature of the test: qHTS Assay for Inhibitors and Substrates of Cytochrome P450 2C9 (AID 883). Further: on the % scale 0 is the no-effect control and ±100 the full control effect; nearly all actives have a fitted effect of over 60% in size. An outline of the steps: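 A luminogenic readout tracked human CYP2C9 (10nM) converting deoxyluciferin (100uM, at KM) in 25mM KPO4 during 60 min at 37C with regenerated NADPH. Values normalized to 57uM sulphaphenazole as complete inhibition.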

For test [7], the target named is Cytochrome P450 3A4 (Homo sapiens) (UniProt P08684). Put plainly: qHTS Assay for Activators of Cytochrome P450 3A4 (AID 885). Further: nearly all actives have a fitted effect of over 65% in size. Put shortly: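 Human CYP3A4 dealkylates Luciferin-PPXE to luciferin, which luciferase detection converts to light. Substrate was at its KM (25uM), buffer 200mM KPO4, reaction 60 min at RT.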

Unmarked numbers belong to inactive results. Results filed as inconclusive are left out. Calls of active or inactive are those of the source. The call rests on the fitted dose curve; in most records, active means well fitted curve in the direction sought with a large enough effect; inconclusive means small, poorly fitted or top-dose-only effect, or another doubt; inactive means no such curve, though single readings can be large; an effect the other way counts as inactive or inconclusive.

Cytochrome P450 3A4 (Homo sapiens), sequence (P08684 whole entry, looked up): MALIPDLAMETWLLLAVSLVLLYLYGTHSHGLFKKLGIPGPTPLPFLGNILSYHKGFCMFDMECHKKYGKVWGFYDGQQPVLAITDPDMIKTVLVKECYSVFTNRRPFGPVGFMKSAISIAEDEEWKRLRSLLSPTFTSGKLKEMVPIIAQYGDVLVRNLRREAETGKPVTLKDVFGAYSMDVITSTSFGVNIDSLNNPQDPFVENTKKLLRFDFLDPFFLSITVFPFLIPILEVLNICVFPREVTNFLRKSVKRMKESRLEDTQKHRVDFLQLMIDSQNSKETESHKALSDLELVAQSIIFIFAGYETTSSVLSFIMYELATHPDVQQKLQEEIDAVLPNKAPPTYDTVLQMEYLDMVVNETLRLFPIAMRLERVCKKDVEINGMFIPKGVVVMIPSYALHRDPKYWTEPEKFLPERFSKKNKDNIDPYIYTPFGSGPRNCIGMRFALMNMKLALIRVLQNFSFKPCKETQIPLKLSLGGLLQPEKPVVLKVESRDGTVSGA
Cytochrome P450 2C9 (Homo sapiens), sequence (P11712 whole entry, looked up): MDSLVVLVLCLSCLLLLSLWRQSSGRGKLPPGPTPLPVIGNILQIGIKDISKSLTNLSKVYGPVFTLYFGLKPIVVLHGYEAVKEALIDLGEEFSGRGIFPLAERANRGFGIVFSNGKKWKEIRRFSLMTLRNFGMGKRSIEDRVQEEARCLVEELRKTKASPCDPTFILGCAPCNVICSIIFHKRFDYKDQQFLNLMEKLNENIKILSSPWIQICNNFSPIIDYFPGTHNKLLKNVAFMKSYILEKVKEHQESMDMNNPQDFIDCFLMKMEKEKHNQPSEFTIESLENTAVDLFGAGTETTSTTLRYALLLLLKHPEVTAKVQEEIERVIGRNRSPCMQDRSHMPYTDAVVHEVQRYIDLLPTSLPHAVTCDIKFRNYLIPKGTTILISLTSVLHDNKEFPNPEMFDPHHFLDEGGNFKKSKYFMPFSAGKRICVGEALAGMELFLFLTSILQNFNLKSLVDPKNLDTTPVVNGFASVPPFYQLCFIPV

With `COC(=O)CCC(=O)OC1(C)C(=O)C=C2C=C(C3CC3)N(C(CO)CO)C=C2C1=O` (stereo not drawn), the Potency entry in test [1], in test [2], in test [3], in test [4] and in test [5] was “inactive” in each case.

With `COCC(=O)N1CCc2nc(COc3ccccc3)c3c(c2C1)CO[C@@H](C)C3`, the Potency result in test [1], in test [2], in test [3] and in test [5] was “inactive” throughout.

For the compound `COC/C=C/C1=CC2=CC(=O)C(C)(OC(=O)c3cnc4ccccc4n3)C(=O)C2=CN1Cc1ccco1` (stereo not drawn), the Potency entry in test [1], in test [2], in test [3], in test [4] and in test [5] was “inactive” in each case.

`COc1ccc2c(c1)O[C@@H](c1cccc(C(F)(F)F)c1)[C@H](OC(=O)N[C@H]1CCCc3ccccc31)C2=O`: the Potency entry in test [1], in test [2] and in test [4] was “inactive” each time.

Consider `CCN1C(=O)N[C@@H](c2cccc(C(F)(F)F)c2)C(C(=O)OC)=C1C`, for which the Potency result in test [1], in test [2], in test [3], in test [4] and in test [5] was “inactive” each time.

Regarding `COC(=O)c1ccccc1S(=O)(=O)N1CCc2nc(COc3ccccc3)c3c(c2C1)CO[C@@H](C)C3`, the Potency result in test [1], in test [2], in test [3] and in test [5] was “inactive” throughout.

As for `CCN1C(=O)[C@@H]2[C@H]3[C@H](O)[C@H](O)CC(=NO[C@@H](C)c4cc(-c5c(C)cc(C)cc5C)no4)[C@@H]3CC[C@H]2C1=O`, the Potency result in test [1], in test [2], in test [3] and in test [5] was “inactive” in each case.

Take `COC(=O)CCC(=O)OC1(C)C(=O)C2=CN(c3ccccc3)C(c3ccc(OC)cc3)=CC2=C(Br)C1=O` (stereo not drawn): the Potency result in test [1], in test [2], in test [3] and in test [5] was “inactive” each time.

Consider `COC(=O)[C@H]1[C@@H](C)N(Cc2ccccc2)C(=O)N[C@H]1c1cccc(C(F)(F)F)c1`, for which the Potency result in test [1], in test [2], in test [3], in test [4] and in test [5] was “inactive” each time.

In the case of `CCCCC1=CC2=CC(=O)C(C)(OC(=O)CC)C(=O)C2=CN1c1ccncc1` (stereo not drawn), the Potency result in test [1], in test [2], in test [3], in test [4] and in test [5] was “inactive” throughout.

Take `CCN1C(=O)N[C@@H](c2cccc(F)c2)C(C(C)=O)=C1C`: the Potency result in test [1], in test [2], in test [3] and in test [5] was “inactive” throughout.

As to `CCOC(=O)CN1C(=O)N[C@@H](c2cccc(C(F)(F)F)c2)[C@H](C(=O)OC)[C@H]1C`, the Potency result in test [1], in test [2] and in test [4] was “inactive” throughout.

On to `COC(=O)[C@@]1(C=C2c3ccc(F)cc3[C@@H](OC)[C@@H]2C)[C@@H]2CC=C[C@@H]21`, for which the Potency entry in test [1], in test [2], in test [3] and in test [5] was “inactive” in each case.

On to `COC/C=C/C1=CC2=CC(=O)C(C)(OC(=O)c3cnc4ccccc4n3)C(=O)C2=CN1CCCCO` (stereo not drawn), for which the Potency entry in test [1], in test [2], in test [3] and in test [5] was “inactive” each time.

Turning to `CC#CCN1c2ccccc2[C@]23C[C@@H](C(=O)OC)N(C(C)=O)C2=NC(C(=O)OC)=C(C(=O)OC)[C@H]13`, the Potency entry in test [1], in test [2], in test [3] and in test [5] was “inactive” each time.

Take `C=CCN1c2ccccc2[C@]23C[C@@H](C(=O)OC)N=C2NC(C(=O)OC)=C(C(=O)OC)[C@H]13`: the Potency entry in test [1], in test [2], in test [3] and in test [5] was “inactive” each time.

Consider `CCCCc1nc2c(c3c1C[C@H](C)OC3)CN(S(=O)(=O)c1ccc(Cl)c3nonc13)CC2`, for which the Potency result in test [1], in test [2], in test [3] and in test [5] was “inactive” in each case.

In the case of `CCN1C(=O)N[C@@H](c2cccs2)C(C(C)=O)=C1C`, the Potency entry in test [1], in test [2], in test [3] and in test [5] was “inactive” throughout.

As for `CCCCC1=CC2=CC(=O)C(C)(OC(=O)CC)C(=O)C2=CN1Cc1ccccc1` (stereo not drawn), the Potency entry in test [1], in test [2], in test [3] and in test [5] was “inactive” throughout.

As for `COC(=O)C1=C(C(=O)OC)[C@@H]2Nc3ccccc3[C@@]23C[C@@H](C(=O)OC)N(C(=O)c2ccco2)C3=N1`, the Potency result in test [1], in test [2], in test [3] and in test [5] was “inactive” in each case.

As for `COC(=O)CCCC1=CC2=CC(=O)C(C)(OC(=O)c3cccs3)C(=O)C2=CN1Cc1ccccc1` (stereo not drawn), the Potency entry in test [1], in test [2], in test [3], in test [4] and in test [5] was “inactive” each time.

As for `COC(=O)N1CCc2cc(OC)c(OC)cc2C1Cc1ccc(OC)cc1` (stereo not drawn), the Potency entry in test [6], in test [1], in test [2], in test [4] and in test [5] was “inactive” in each case. In addition, in test [7], the activity change, positive = activation is -32.2% [at 11.4 µM].

Take `C=CCN1c2ccccc2[C@]23C[C@@H](C(=O)OC)N(S(=O)(=O)c4c(C)noc4C)C2=NC(C(=O)OC)=C(C(=O)OC)[C@H]13`: the Potency entry in test [1], in test [2] and in test [5] was “inactive” in each case.

`COC(=O)[C@@H](NC(=O)N1CCc2nc(-c3ccc(OC)cc3C)c3c(c2C1)CO[C@@H](c1ccccc1)C3)C(C)C`: the Potency result in test [1] and in test [5] was “inactive” in each case. In test [2], the Potency was 1.9 µM (active).

Take `COC(=O)[C@H]1[C@@H](C)N(Cc2ccccc2)C(=O)N[C@H]1c1ccccc1`: the Potency result in test [1], in test [2], in test [4] and in test [5] was “inactive” in each case.

As for `CC#CCN1c2ccccc2[C@]23C[C@@H](C(=O)OC)N(C(=O)OCC)C2=NC(C(=O)OC)=C(C(=O)OC)[C@H]13`, the Potency result in test [1], in test [2], in test [4] and in test [5] was “inactive” throughout.

For the origin of these results see PubChem BioAssay (NCATS).
